The chains are these.
T1: RBFOX1 RRM (Homo sapiens, UniProt Q9NWB1 109-208)
T1 sequence: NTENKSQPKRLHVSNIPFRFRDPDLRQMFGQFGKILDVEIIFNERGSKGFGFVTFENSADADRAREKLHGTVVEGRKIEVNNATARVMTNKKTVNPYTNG

B1: UUUCUUU (DNA:RNA)
RNA: GGGAGACCGGAAUUCAGAUUGUCCUUUCUUUUUAAAUCCCGUCGUAGCCACCA
DNA 1: CAATCTGAATTCCGGTCTCCC
DNA 2: TGGTGGCTACGACGGGATT
B2: UUGUCUG (DNA:RNA)
RNA: B1 RNA with U27G, C28U, U29C, U31G
DNA 1: CAATCTGAATTCCGGTCTCCC
DNA 2: TGGTGGCTACGACGGGATT
B3: GACUUAC (DNA:RNA)
RNA: B1 RNA with U25G, U26A, U27C, C28U, U30A, U31C
DNA 1: CAATCTGAATTCCGGTCTCCC
DNA 2: TGGTGGCTACGACGGGATT
B4: AGCGCCC (DNA:RNA)
RNA: GGGAGACCGGAAUUCAGAUUGUCCAGCGCCCUUAAAUCCCGUCGUAGCCACCA
DNA 1: CAATCTGAATTCCGGTCTCCC
DNA 2: TGGTGGCTACGACGGGATT
B5: GAUUAAA (DNA:RNA)
RNA: B1 RNA with U25G, U26A, C28U, U29A, U30A, U31A
DNA 1: CAATCTGAATTCCGGTCTCCC
DNA 2: TGGTGGCTACGACGGGATT
B6: CAAACAU (DNA:RNA)
RNA: B4 RNA with A25C, G26A, C27A, G28A, C30A, C31U
DNA 1: CAATCTGAATTCCGGTCTCCC
DNA 2: TGGTGGCTACGACGGGATT
B7: UAGGGUA (DNA:RNA)
RNA: B1 RNA with U26A, U27G, C28G, U29G, U31A
DNA 1: CAATCTGAATTCCGGTCTCCC
DNA 2: TGGTGGCTACGACGGGATT
B8: CGGCUCA (DNA:RNA)
RNA: B4 RNA with A25C, C27G, G28C, C29U, C31A
DNA 1: CAATCTGAATTCCGGTCTCCC
DNA 2: TGGTGGCTACGACGGGATT
B9: AUGGGUC (DNA:RNA)
RNA: B4 RNA with G26U, C27G, C29G, C30U
DNA 1: CAATCTGAATTCCGGTCTCCC
DNA 2: TGGTGGCTACGACGGGATT
B10: ACGAACG (DNA:RNA)
RNA: B4 RNA with G26C, C27G, G28A, C29A, C31G
DNA 1: CAATCTGAATTCCGGTCTCCC
DNA 2: TGGTGGCTACGACGGGATT
B11: GAGUUAU (DNA:RNA)
RNA: B1 RNA with U25G, U26A, U27G, C28U, U30A
DNA 1: CAATCTGAATTCCGGTCTCCC
DNA 2: TGGTGGCTACGACGGGATT
B12: UGCUUGC (DNA:RNA)
RNA: B4 RNA with A25U, G28U, C29U, C30G
DNA 1: CAATCTGAATTCCGGTCTCCC
DNA 2: TGGTGGCTACGACGGGATT
B13: UUGAUGC (DNA:RNA)
RNA: B1 RNA with U27G, C28A, U30G, U31C
DNA 1: CAATCTGAATTCCGGTCTCCC
DNA 2: TGGTGGCTACGACGGGATT
B14: UGCUUGA (DNA:RNA)
RNA: B4 RNA with A25U, G28U, C29U, C30G, C31A
DNA 1: CAATCTGAATTCCGGTCTCCC
DNA 2: TGGTGGCTACGACGGGATT
B15: UGCUUAA (DNA:RNA)
RNA: B4 RNA with A25U, G28U, C29U, C30A, C31A
DNA 1: CAATCTGAATTCCGGTCTCCC
DNA 2: TGGTGGCTACGACGGGATT
B16: CUGCUAG (DNA:RNA)
RNA: B1 RNA with U25C, U27G, U30A, U31G
DNA 1: CAATCTGAATTCCGGTCTCCC
DNA 2: TGGTGGCTACGACGGGATT
B17: UGAUUGC (DNA:RNA)
RNA: B4 RNA with A25U, C27A, G28U, C29U, C30G
DNA 1: CAATCTGAATTCCGGTCTCCC
DNA 2: TGGTGGCTACGACGGGATT
B18: UUGCUGC (DNA:RNA)
RNA: B1 RNA with U27G, U30G, U31C
DNA 1: CAATCTGAATTCCGGTCTCCC
DNA 2: TGGTGGCTACGACGGGATT
B19: UGCUAGU (DNA:RNA)
RNA: B4 RNA with A25U, G28U, C29A, C30G, C31U
DNA 1: CAATCTGAATTCCGGTCTCCC
DNA 2: TGGTGGCTACGACGGGATT
B20: CUAGUUG (DNA:RNA)
RNA: B1 RNA with U25C, U27A, C28G, U31G
DNA 1: CAATCTGAATTCCGGTCTCCC
DNA 2: TGGTGGCTACGACGGGATT

Substitutions are numbered along the chain they refer to; changes in the protein carry UniProt numbers. In all, about 16,000 sequences were measured (“ka relative to ugcaugu”: median about 0.0091, highest 2% from about 0.032 on). The sample as a whole holds a higher share of the highest values than the screen did.

This assay has as its target T1, RBFOX1 RRM. The experiment in a line: EMSA; HiTS-Eq, 1 nM pool, 10 min; buffer printed only for the single-RNA assays: 10 mM Tris pH 7.5, 150 mM NaCl, 3.4 mM EDTA, 0.001% NP-40, 30 C. The conditions noted are these: tags: His6 N-terminal (pET28a); label: 5' 32P. Put shortly: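 Purified RbFox RRM, wild type or mutant, was incubated for 10 min in 50 µL with 1 nM of a 5′-radiolabelled RNA pool carrying 7 randomized nucleotides, whose flanks were annealed to DNA oligonucleotides, over a series of increasing protein concentrations. Unbound RNA was resolved on 8% native PAGE, cut out, reverse-transcribed, barcoded by PCR and sequenced on an Illumina HiSeq 2500. Relative association constants were derived from changes in read counts for each RNA species versus the control reaction and normalised to the cognate motif.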
For the molecule B1, the binding signal was 0.0113 KA relative to UGCAUGU.

Consider B2, for which the binding signal is 0.0312 KA relative to UGCAUGU.

Consider B3, for which the binding signal is 0.00749 KA relative to UGCAUGU.

B4: the binding signal was 0.00884 KA relative to UGCAUGU.

As for B5, the binding signal is 0.00427 KA relative to UGCAUGU.

As to B6, the binding signal was 0.000358 KA relative to UGCAUGU.

For B7, the binding signal is 0.0162 KA relative to UGCAUGU.

B8: the binding signal was 0.00697 KA relative to UGCAUGU.

Consider B9, for which the binding signal was 0.0197 KA relative to UGCAUGU.

As to B10, the binding signal is 0.0126 KA relative to UGCAUGU.

As to B11, the binding signal is 0.00747 KA relative to UGCAUGU.

For the molecule B12, the binding signal is 0.088 KA relative to UGCAUGU.

On to B13, for which the binding signal was 0.0187 KA relative to UGCAUGU.

On to B14, for which the binding signal is 0.0378 KA relative to UGCAUGU.

Regarding B15, the binding signal was 0.0138 KA relative to UGCAUGU.

For the molecule B16, the binding signal is 0.0317 KA relative to UGCAUGU.

Take B17: the binding signal was 0.0265 KA relative to UGCAUGU.

Consider B18, for which the binding signal was 0.0167 KA relative to UGCAUGU.

For B19, the binding signal is 0.0309 KA relative to UGCAUGU.

With B20, the binding signal is 0.0137 KA relative to UGCAUGU.
